Assay results taken from PubChem BioAssay (EPA / NIEHS).
Calls of active or inactive are those of the source. How the source made its calls: active means hit-call score of the fitted dose curve at least 0.9, where 1 is the maximum; inactive means score below 0.9.

Assay: IUF_NPC3_neuronal_differentiation_120hr: Leibniz Research Institute for Environmental Medicine (IUF) 120-hour Neuronal Differentiation Assay (NPC3) (AID 2284301)
Experimental: IUF_NPC2-5 is a cell-based, multiplexed assay that uses hNPC, a human primary neural progenitor cells, with measurements taken at 72 or 120 hours after chemical dosing in a 96-well plate. Human neural progenitor cells (hNPC) are generated from human fetal brain cortex at gestational week (GW) 16-19. In the neural progenitor cell migration and differentiation assay (NPC2-5), hNPCs grown as spheres are plated on an extracellular matrix and migrate and differentiate out of the sphere core. The processes radial glia migration, neuronal and oligodendrocyte migration as well as neuronal differentiation, neuronal morphology and oligodendrocyte differentiation are studied using automated phase contrast imaging and automated fluorescence imaging in combination with high content image analysis. In parallel, the cell viability is assessed using an alamar blue viability assay and the cytotoxicity using a lactate dehydrogenase dependent membrane integrity assay.IUF_NPC3_neuronal_differentiation_120hr is one of 12 assay components measured from the IUF_NPC2-5 assay. Neuronal differentiation is determined as the number of all TUBB3 positive cells in percent of the number of Hoechst-positive nuclei in the total neurosphere migration area (see IUF_NPC2a_ glia_migration_120hr) after 120 hr of migration/differentiation. Neurons are automatically identified using a convolutional neural network (CNN) that was trained using manually annotated images of differentiated neurons. Data from the IUF_NPC3_neuronal_differentiation_120hr component was analyzed at the endpoint IUF_NPC3_neuronal_differentiation_120hr in the positive analysis fitting direction relative to DMSO as the negative control and baseline of activity. Using a type of differentiation reporter, gain or loss-of-signal activity can be used to understand developmental effects.
Culture protocol: After the cell expansion period the cells are cultured for up to four weeks in which they are passaged every week as described in 3.6. Between one to three days after passaging spheres at a size of 0.3 mm are picked for the test method. For the assessment of neural progenitor cell migration and differentiation, the spheres are plated on poly-D-lysine/laminin coated 96-well flat bottom plates in differentiation medium (N2) to initiate migration and differentiation. Thereby one 0.3 mm big sphere is plated in the middle of a well. The differentiation medium consists of DMEM and Ham's F12 at a ratio of 3 to 1 supplemented with 1% N2 and 1% penicillin and streptomycin. Within 5 days NPCs radially migrate out of the sphere core and differentiate into radial glia cells (nestin positive), neurons (TUBB3 positive), oligodendrocytes (O4 positive) and astrocytes (GFAP positive). Cultivation during the test method is performed at 37C and 5% CO2 at a ph of 7.2-7.6.Exposure: 0.3 mm big hNPC are plated in the already prepared test conditions. Exposure starts at day 0 of differentiation and is continued over five days of differentiation until the experiment is terminated. Cells are fed with fresh medium at day 3 of differentiation. Therefore, half of the test condition solution (e.g. solvent control or compound dilution) is replaced by freshly prepared test condition solution.Test Method: Migration distance and cytotoxicity is determined after 72 hours based on brightfield images of each well. The assay is terminated by the assessment of cell viability and cytotoxicity as well as cell fixation after 120 h. Immunocytochemistry is performed for Hoechst positive nuclei, TUBB3 positive neurons and O4 positive oligodendrocytes. On the ICC images, migration after 120 hours, neuronal and oligodendrocyte number, neuronal morphology and neuron/oligodendrocyte specific migration is assessed. immunocytochemical staining (ICC) generates an image for each sphere. The plates are scanned using an automated high content imaging device and all nuclei and their positions are determined automatically based on their intensity and size. […]

Q: With `N#Cc1nn(-c2c(Cl)cc(C(F)(F)F)cc2Cl)c(N)c1S(=O)C(F)(F)F` (centres undefined) as the molecule, how does the outcome read?
A: inactive

Q: Which outcome does the source give for `COP(N)(=O)SC` (centres undefined) here?
A: inactive

Q: With `CO/C=C(/C(=O)OC)c1ccccc1Oc1cc(Oc2ccccc2C#N)ncn1` as the molecule, how does the outcome read?
A: inactive

Q: Which AC50 does the source give for `Cc1ccc(-c2c(Cl)nc(C#N)n2S(=O)(=O)N(C)C)cc1` here?
A: 31.3 µM (active)

Q: With `CNC(=O)ON=CC(C)(C)SC` as the molecule, how does the outcome read?
A: inactive

Q: With `C=CC1(C)OC(=O)N(c2cc(Cl)cc(Cl)c2)C1=O` (centres undefined) as the molecule, how does the outcome read?
A: inactive

Q: For `CCCCC(CC)COC(=O)c1ccccc1C(=O)OCC(CC)CCCC` (centres undefined), which outcome is on record?
A: inactive

Q: Which outcome does the source give for `CCCCOC(=O)c1ccccc1C(=O)OCCCC` here?
A: inactive

Q: Which outcome does the source give for `CC(C)(C)c1ccc(CSc2cnn(C(C)(C)C)c(=O)c2Cl)cc1` here?
A: inactive

Q: For `COC(=O)N(OC)c1ccccc1COc1ccn(-c2ccc(Cl)cc2)n1`, which AC50 is on record?
A: 0.0497 µM (active)

Q: For `CCOC(=O)CC(SP(=S)(OC)OC)C(=O)OCC` (centres undefined), which outcome is on record?
A: inactive

Q: With `CN(C)C(=S)SSC(=S)N(C)C` as the molecule, how does the AC50 read?
A: 13.5 µM (active)

Q: Which outcome does the source give for `CCOc1cc(Oc2ccc(C(F)(F)F)cc2Cl)ccc1[N+](=O)[O-]` here?
A: inactive

Q: With `COP(=S)(OC)Oc1nc(Cl)c(Cl)cc1Cl` as the molecule, how does the outcome read?
A: inactive
